Assay results: PubChem BioAssay (Tox21)
Inconclusive results are not listed. Where a call stands in place of a potency, no number is given. Unmarked numbers belong to inactive results. The source made the active and inactive calls. Unless noted, the call rests on the fitted dose curve.

Legend:
[1] = qHTS assay to identify small molecule agonists of the peroxisome proliferator-activated receptor delta (PPARd) signaling pathway - cell viability counter screen (AID 743211; active means well fitted curve in the direction sought with a large enough effect in the repeat runs; an effect the other way counts as inactive or inconclusive; further: nearly all actives have a fitted effect of over 55% in size; further: potency means the concentration at half of the fitted maximal effect)
Summary of the method: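 PPARd-bla HEK293H cells (UAS-beta-lactamase reporter) were treated with compounds for 17 h at 37 C. Viability was then read in the same wells by CellTiter-Glo luminescence after 30 min at room temperature.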

[2] = target: Peroxisome proliferator-activated receptor delta (Homo sapiens) (UniProt Q03181); assay: qHTS assay to identify small molecule agonists of the peroxisome proliferator-activated receptor delta (PPARd) signaling pathway (AID 743212)
Summary of the method: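 HEK293H UAS-bla reporter cells, human PPARd system; compounds delivered in DMSO after 5 h plating, then at 37 C. Beta-lactamase FRET read, 2 h RT substrate step.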

[3] = qHTS assay to identify small molecule antagonists of the peroxisome proliferator-activated receptor delta (PPARd) signaling pathway - cell viability counter screen (AID 743213; active means well fitted curve in the direction sought with a large enough effect in the repeat runs; an effect the other way counts as inactive or inconclusive; further: nearly all actives have a fitted effect of over 50% in size)
Summary of the method: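 Cytotoxicity counter screen: CellTiter-Glo luminescence read 30 min after addition, in the same wells as the reporter assay. There, PPARd UAS-bla HEK293H cells (3000/well) were treated 17 h at 37 C with compound and 300 nM L165041.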

[4] = target: Peroxisome proliferator-activated receptor delta (Homo sapiens) (UniProt Q03181); assay: qHTS assay to identify small molecule antagonists of the peroxisome proliferator-activated receptor delta (PPARd) signaling pathway (AID 743215; active means well fitted inhibition curve with a large enough effect in the signal ratio in the repeat runs, not every such curve was filed as active; the % refers to the signal ratio;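 further: cells stimulated with agonist L165041 at 300 nM final during compound exposure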; further: potency means the concentration at half of the fitted maximal effect)
Summary of the method: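 PPARd UAS-bla HEK293H cells were pre-incubated 5 h at 37 C, then given test compounds in DMSO plus agonist L165041 (300 nM final). After 17 h at 37 C, beta-lactamase FRET substrate was added; fluorescence read after 2 h at room temperature.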

[5] = target: Bile acid receptor (Homo sapiens) (UniProt Q96RI1); assay: qHTS assay to identify small molecule antagonists of the farnesoid-X-receptor (FXR) signaling pathway (AID 743217; active means well fitted inhibition curve with a large enough effect in the signal ratio in the repeat runs, not every such curve was filed as active; the % refers to the signal ratio; further: potency means the concentration at half of the fitted maximal effect)
Summary of the method: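 FXR-UAS-bla HEK 293T cells pre-incubated 5 h at 37 °C, then exposed to compounds with chenodeoxycholic acid (50 uM final) for 16 h at 37 °C. Beta-lactamase reporter read by LiveBLAzer B/G FRET substrate fluorescence after 2 h at room temperature.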

[6] = target: Bile acid receptor (Homo sapiens) (UniProt Q96RI1); assay: qHTS assay to identify small molecule agonists of the farnesoid-X-receptor (FXR) signaling pathway (AID 743220; active means well fitted activation curve with a large enough effect in the signal ratio in the repeat runs, not every such curve was filed as active; the % refers to the signal ratio)
Summary of the method: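 Beta-lactamase reporter under UAS control in GeneBLAzer FXR HEK 293T cells (5000/well) measured with LiveBLAzer FRET substrate after 2 h at room temperature. Compound exposure lasted 16 h at 37C.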

[7] = qHTS assay to identify small molecule antagonists of the farnesoid-X-receptor (FXR) signaling pathway - cell viability counter screen (AID 743221; active means well fitted cell-killing curve with a large enough effect in the repeat runs, not every such curve was filed as active; further: nearly all actives have a fitted effect of over 50% in size; further: potency means the concentration at half of the fitted maximal effect)
Summary of the method: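 FXR-UAS-bla HEK 293T cells were treated with test compounds plus chenodeoxycholic acid (50 uM final) for 16 h at 37 C. Cell viability in the same wells was then read as CellTiter-Glo luminescence after 30 min at room temperature.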

[8] = target: Vitamin D3 receptor (Homo sapiens) (UniProt P11473); assay: qHTS assay to identify small molecule agonists of the vitamin D receptor (VDR) signaling pathway (AID 743222)
Summary of the method: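 VDR-bla cells were plated 4 h at 37C/5% CO2, then exposed to compounds in DMSO for 16 h. After LiveBLAzer B/G FRET substrate addition and 2 h at room temperature, beta-lactamase reporter fluorescence was read.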

[9] = target: Vitamin D3 receptor (Homo sapiens) (UniProt P11473); assay: qHTS assay to identify small molecule antagonists of the vitamin D receptor (VDR) signaling pathway (AID 743223; active means well fitted inhibition curve with a large enough effect in the signal ratio in the repeat runs, not every such curve was filed as active; the % refers to the signal ratio)
Summary of the method: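 VDR-bla cells were plated, incubated 4 h at 37C, then given compound and 1alpha,25-dihydroxyvitamin D3 (3 nM final). After 16 h at 37C, LiveBLAzer B/G FRET substrate was added for 2 h at room temperature and fluorescence read.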

[10] = qHTS assay to identify small molecule agonists of the vitamin D receptor (VDR) signaling pathway - cell viability counter screen (AID 743224; active means well fitted curve in the direction sought with a large enough effect in the repeat runs; an effect the other way counts as inactive or inconclusive; further: nearly all actives have a fitted effect of over 50% in size; further: potency means the concentration at half of the fitted maximal effect)
Summary of the method: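 VDR-bla cells were preincubated 4 h at 37C/5% CO2, then exposed to compounds for 16 h. After the 2 h room-temperature bla FRET read, CellTiter-Glo was added to the same wells and luminescence read after 30 min.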

[11] = qHTS assay to identify small molecule antagonists of the vitamin D receptor (VDR) signaling pathway - cell viability counter screen (AID 743225; active means well fitted curve in the direction sought with a large enough effect in the repeat runs; an effect the other way counts as inactive or inconclusive; further: nearly all actives have a fitted effect of over 50% in size; further: potency means the concentration at half of the fitted maximal effect)
Summary of the method: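 VDR-bla HEK 293T cells, 4 h pre-incubation at 37C, then compound plus 1-alpha,25-dihydroxyvitamin D3 (3 nM final) for 16 h. After the beta-lactamase FRET read, CellTiter-Glo was added to the same wells; luminescence after 30 min at room temperature.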

[12] = qHTS assay to identify small molecule agonists of the NFkB signaling pathway - cell viability counter screen (AID 1159515); further: series mostly up to about 61 µM; nearly all actives have a fitted effect of over 55% in size
Summary of the method: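 NFkB-bla ME-180 cells, 2,000/well, were plated overnight at 37 C, 5% CO2, then exposed to compounds in DMSO for 5 hr. After the bla FRET read, CellTiter-Glo was added to the same wells; luminescence was read after 30 min at room temperature.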

[13] = qHTS assay to identify small molecule agonists of the endoplasmic reticulum stress response signaling pathway (AID 1159516; active means well fitted activation curve with a large enough effect in the signal ratio in the repeat runs, not every such curve was filed as active; the % refers to the signal ratio)
Summary of the method: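 CellSensor ESRE-bla HeLa cells, carrying a beta-lactamase reporter driven by the ER stress response element, were plated overnight and exposed to compounds for 5 hr at 37 C. Reporter activity was read as FRET substrate fluorescence after 2 hr at room temperature.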

[14] = qHTS assay to identify small molecule antagonists of the retinoid-related orphan receptor gamma (ROR-gamma) signaling pathway - cell viability counter screen (AID 1159520; active means well fitted curve in the direction sought with a large enough effect in the repeat runs; an effect the other way counts as inactive or inconclusive; further: nearly all actives have a fitted effect of over 50% in size)
Summary of the method: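 Cytotoxicity was read from cellular ATP (CellTiter-Glo luminescence) after 16 hr at 37 C with 1 uM doxycycline induction. The inducer was added 2 hr after compound transfer to Tet-on ROR gamma CHO cells.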

[15] = target: Nuclear receptor ROR-gamma (Homo sapiens) (UniProt P51449); assay: qHTS assay to identify small molecule antagonists of the retinoid-related orphan receptor gamma (ROR-gamma) signaling pathway (AID 1159521; active means well fitted curve in the direction sought with a large enough effect in the repeat runs; an effect the other way counts as inactive or inconclusive; further: nearly all actives have a fitted effect of over 50% in size; further: potency means the concentration at half of the fitted maximal effect)
Summary of the method: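 Tet-on RORγ CHO cells carrying a ROR response element–luciferase reporter were pretreated with compounds for 2 h, then induced with 1 uM (final) doxycycline hyclate for 16 h at 37 C. Antagonism was read as decreased ONE-Glo luminescence.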

[16] = qHTS assay to identify small molecule agonists of the AP-1 signaling pathway - cell viability counter screen (AID 1159525); further: nearly all actives have a fitted effect of over 55% in size; further: potency means the concentration at half of the fitted maximal effect
Summary of the method: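 Luminescent ATP readout (Cell Titer Glo, 30 min RT), normalised to DMSO and tetra n-octyl ammonium bromide controls. Cells were ME-180 AP-1-bla in 0.5% dialyzed FBS Opti-MEM, with a 5 h, 37 °C compound exposure.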

[17] = qHTS assay to identify small molecule agonists of the AP-1 signaling pathway (AID 1159526)
[18] = target: Retinoic acid receptor RXR-alpha (Homo sapiens) (UniProt P19793); assay: qHTS assay to identify small molecule agonists of the RXR signaling pathway (AID 1159527); further: nearly all actives have a fitted effect of over 35% in size; further: potency means the concentration at half of the fitted maximal effect
Summary of the method: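 GeneBLAzer RXR-alpha-UAS-bla HEK 293T cells in medium with 2% charcoal-stripped FBS, pre-incubated 5 hr at 37 C, then exposed to compounds 16 hr. Beta-lactamase reporter read by FRET substrate, 2 hr room temperature, 460/530 nm emission.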

[19] = qHTS assay to identify small molecule agonists of the farnesoid-X-receptor (FXR) signaling pathway - cell viability counter screen (AID 743218; active means well fitted curve in the direction sought with a large enough effect in the repeat runs; an effect the other way counts as inactive or inconclusive; further: nearly all actives have a fitted effect of over 45% in size; further: potency means the concentration at half of the fitted maximal effect)
Summary of the method: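 FXR-UAS-bla HEK 293T cells, plated 5 h at 37 C, were exposed to compounds for 16 h at 37 C. CellTiter-Glo was then added to the same wells as the bla readout; luminescence read after 30 min at room temperature.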

[20] = qHTS assay to identify small molecule agonists of the endoplasmic reticulum stress response signaling pathway - cell viability counter screen (AID 1159517)
Summary of the method: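 Cells, HeLa ESRE-bla; density, 1,500/well; dosing, 5 hr at 37 C, 5% CO2; readout, CellTiter-Glo luminescence after 30 min RT.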

Sequence of Bile acid receptor (Homo sapiens) (Q96RI1 whole entry, looked up): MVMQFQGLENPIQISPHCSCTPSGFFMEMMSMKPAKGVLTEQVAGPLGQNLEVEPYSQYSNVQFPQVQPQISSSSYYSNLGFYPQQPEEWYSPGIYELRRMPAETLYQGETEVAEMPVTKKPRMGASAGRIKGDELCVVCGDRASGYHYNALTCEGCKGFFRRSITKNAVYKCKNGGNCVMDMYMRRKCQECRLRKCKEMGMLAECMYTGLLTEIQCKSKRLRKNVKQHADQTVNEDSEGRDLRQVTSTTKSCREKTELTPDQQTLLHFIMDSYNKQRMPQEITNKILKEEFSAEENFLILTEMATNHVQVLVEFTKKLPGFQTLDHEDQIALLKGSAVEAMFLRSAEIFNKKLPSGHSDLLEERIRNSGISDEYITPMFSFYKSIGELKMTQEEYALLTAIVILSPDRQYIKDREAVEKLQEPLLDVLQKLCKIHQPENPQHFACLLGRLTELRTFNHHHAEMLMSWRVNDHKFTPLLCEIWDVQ
Sequence of Retinoic acid receptor RXR-alpha (Homo sapiens) (P19793 whole entry, looked up): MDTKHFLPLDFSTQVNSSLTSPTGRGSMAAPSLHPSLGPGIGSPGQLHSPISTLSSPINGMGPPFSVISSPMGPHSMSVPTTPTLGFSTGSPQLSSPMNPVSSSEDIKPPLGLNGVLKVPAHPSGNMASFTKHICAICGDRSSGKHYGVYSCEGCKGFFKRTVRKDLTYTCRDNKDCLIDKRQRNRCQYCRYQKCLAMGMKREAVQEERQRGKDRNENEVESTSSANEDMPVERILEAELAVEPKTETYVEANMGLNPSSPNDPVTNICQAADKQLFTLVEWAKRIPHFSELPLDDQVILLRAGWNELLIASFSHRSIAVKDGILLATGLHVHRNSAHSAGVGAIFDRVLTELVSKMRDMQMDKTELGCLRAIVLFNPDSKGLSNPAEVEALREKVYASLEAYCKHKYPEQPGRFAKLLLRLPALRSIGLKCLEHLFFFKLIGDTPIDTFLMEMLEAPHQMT
Sequence of Peroxisome proliferator-activated receptor delta (Homo sapiens) (Q03181 whole entry, looked up): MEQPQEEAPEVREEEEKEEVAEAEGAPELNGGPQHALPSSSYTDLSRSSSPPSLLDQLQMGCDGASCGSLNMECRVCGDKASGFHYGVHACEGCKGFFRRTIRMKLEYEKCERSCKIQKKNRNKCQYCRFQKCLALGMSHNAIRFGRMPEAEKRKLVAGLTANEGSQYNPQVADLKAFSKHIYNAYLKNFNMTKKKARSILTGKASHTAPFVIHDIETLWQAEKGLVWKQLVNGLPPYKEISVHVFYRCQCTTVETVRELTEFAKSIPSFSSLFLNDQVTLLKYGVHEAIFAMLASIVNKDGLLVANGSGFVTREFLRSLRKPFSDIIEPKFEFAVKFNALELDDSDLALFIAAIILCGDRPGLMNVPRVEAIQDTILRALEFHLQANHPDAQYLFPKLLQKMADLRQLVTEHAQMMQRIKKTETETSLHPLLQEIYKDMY
Sequence of Vitamin D3 receptor (Homo sapiens) (P11473 whole entry, looked up): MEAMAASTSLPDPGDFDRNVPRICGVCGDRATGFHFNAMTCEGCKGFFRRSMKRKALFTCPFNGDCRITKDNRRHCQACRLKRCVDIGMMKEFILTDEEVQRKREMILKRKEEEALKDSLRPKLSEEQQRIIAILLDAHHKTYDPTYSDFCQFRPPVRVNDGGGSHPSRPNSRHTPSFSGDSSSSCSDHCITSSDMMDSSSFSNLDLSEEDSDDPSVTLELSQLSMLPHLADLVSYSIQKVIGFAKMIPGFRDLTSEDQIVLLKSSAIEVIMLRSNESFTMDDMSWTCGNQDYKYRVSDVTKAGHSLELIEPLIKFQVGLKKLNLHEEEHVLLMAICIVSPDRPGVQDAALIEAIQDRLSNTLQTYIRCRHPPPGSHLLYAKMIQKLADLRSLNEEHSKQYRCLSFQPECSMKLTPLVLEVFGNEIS

Compound | Potency [1] | Potency [2] | Potency [3] | Potency [4] | Potency [5] | Potency [6] | Potency [7] | Potency [8] | Potency [9] | Potency [10] | Potency [11] | Potency [12] | Potency [13] | Potency [14] | Potency [15] | Potency [16] | Potency [17] | Potency [18] | Potency [19] | Potency [20]
CCc1ccc(Br)cc1 | inactive | inactive | inactive | inactive | inactive | inactive | inactive | inactive | inactive | inactive | inactive | inactive | inactive | inactive | inactive | inactive | inactive | inactive | – | –
COC1=C(OC)C(=O)C(CCCCCCCCCCO)=C(C)C1=O | – | – | – | 26.6 µM (active) | – | inactive | inactive | inactive | – | – | 23.9 µM (active) | inactive | inactive | – | 18.8 µM (active) | – | – | – | inactive | inactive
[Cl][Pt-2]([Cl])([Cl])[Cl] | – | inactive | inactive | inactive | – | inactive | inactive | inactive | inactive | – | – | inactive | inactive | – | inactive | inactive | – | – | inactive | inactive
CCCc1ccc(OCC(=O)N2CCN(C(=O)COc3ccc(CCC)cc3OC)CC2)c(OC)c1 | inactive | – | – | – | inactive | inactive | inactive | inactive | inactive | inactive | inactive | inactive | inactive | – | – | inactive | inactive | – | inactive | inactive
CC(=O)c1ccc(C(C)=O)cc1 | inactive | inactive | inactive | inactive | inactive | inactive | – | inactive | – | – | inactive | inactive | inactive | inactive | inactive | inactive | inactive | inactive | inactive | –
CCCCCCCCCCCCOC(=O)c1ccc(O)cc1 | 34.9 µM (active) | inactive | inactive | inactive | – | – | – | inactive | inactive | – | inactive | inactive | inactive | – | inactive | 55.4 µM (active) | – | inactive | 49.3 µM (active) | inactive
CC1(C)CC(O)CC(C)(C)N1 | inactive | inactive | inactive | inactive | – | – | inactive | inactive | – | inactive | inactive | inactive | inactive | inactive | inactive | inactive | inactive | inactive | inactive | –
COc1ccc(-c2coc3cc(O)ccc3c2=O)cc1 | inactive | – | inactive | – | – | – | inactive | inactive | – | inactive | inactive | inactive | inactive | – | – | inactive | inactive | – | inactive | inactive
Cc1ccc(C(=O)O)cc1 | inactive | inactive | inactive | inactive | inactive | inactive | inactive | – | – | inactive | inactive | inactive | inactive | inactive | inactive | inactive | inactive | inactive | inactive | –
CCCCCCCCCCCCOCCOCCOCCOCCOCCOCCOCCOCCOCCO | 33.5 µM (active) | inactive | – | – | – | – | 26.6 µM (active) | inactive | – | 29.8 µM (active) | 10.7 µM (active) | inactive | inactive | – | – | – | – | – | – | inactive
CN1CCN(Cc2cc(-c3ccc4[nH]c(=O)oc4c3)co2)[C@@H](c2ccc(F)cc2)C1 | – | inactive | – | inactive | – | inactive | inactive | inactive | inactive | – | – | inactive | inactive | – | 26.3 µM (active) | inactive | – | – | – | inactive
COC(=O)Nc1nc2ccc(C(=O)c3ccccc3)cc2[nH]1 | inactive | inactive | – | inactive | 1.06 µM (active) | inactive | inactive | inactive | – | inactive | inactive | inactive | inactive | – | inactive | inactive | – | – | inactive | inactive
COC(=O)c1ccccc1OC | inactive | inactive | inactive | inactive | – | – | inactive | – | – | inactive | inactive | inactive | inactive | inactive | inactive | inactive | inactive | inactive | inactive | –
CN(C)[C@@H](CCOc1cccc2ccccc12)c1ccccc1 | 23.7 µM (active) | inactive | – | inactive | inactive | – | inactive | – | inactive | – | – | inactive | inactive | – | – | – | – | – | – | inactive
Nc1ccc(NCCO)c([N+](=O)[O-])c1 | inactive | inactive | inactive | inactive | – | – | inactive | – | – | inactive | inactive | inactive | inactive | – | – | inactive | inactive | inactive | inactive | inactive
c1cnccn1 | inactive | inactive | inactive | inactive | – | inactive | inactive | – | – | inactive | inactive | inactive | inactive | inactive | inactive | inactive | inactive | inactive | inactive | –
O=C1C(c2[nH]c3ccc(S(=O)(=O)O)cc3c2O)=Nc2ccc(S(=O)(=O)O)cc21 | – | inactive | inactive | inactive | – | – | inactive | inactive | inactive | inactive | inactive | inactive | inactive | – | inactive | inactive | inactive | – | inactive | inactive
O=c1[nH]c2ccccc2n1CCCN1CCN(C(c2ccccc2)c2ccccc2)CC1 | 29.8 µM (active) | – | inactive | inactive | – | – | inactive | – | inactive | inactive | inactive | inactive | inactive | – | – | inactive | inactive | – | 26.6 µM (active) | inactive
CN(C)Cc1cc(C(C)(C)C)c(O)c(C(C)(C)C)c1 | – | inactive | inactive | – | – | – | – | inactive | inactive | inactive | – | inactive | inactive | inactive | inactive | inactive | inactive | 11 µM (active) | – | –
